About 83,000 compounds went through this panel and 20% of them were active in at least one assay; those are over-represented in the sample as a whole.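 How to read the values: 0–100, growth inhibition (40 = 60% inhibited); 0, no net growth; -100 to 0, cell death (-40 = 40% of starting cells died; -100 = all dead).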 A number with no mark means an inactive call. Activity calls are given as the source filed them.

The test concerns T-47D breast. The test is described as follows: NCI-60 one-dose screen, 48 h (100 = growth as untreated, 0 = no growth, -100 = all killed). The settings on record: 10 µM unless noted. On the procedure: Growth inhibition of the T-47D human tumor cell line is measured as a screen for anti-cancer activity. Cells are grown in 96 well plates and exposed to the test compound for 48 hours. Compounds are tested at a single concentration, which is 10^-5 M for most compounds. The reported endpoint is percent growth (GI% or GIPRCNT), where numbers from 0 - 100% represent growth inhibition, and numbers from -100% - 0 represent cell death. For example, a value of 40 represents 60% growth inhibition. A value of 0 means no net growth occurred over the course of the experiment. A value of -40 indicates 40% of cells at the beginning of the experiment died by the end of the experiment. A value of -100 means all cells are dead at the end of the experiment.
NCI-60 Human Tumor Cell Lines Screen was performed using the standard one-dose NCI protocol, which is described in more detail at https://dtp.cancer.gov/discovery_development/nci-60/default.htm.
Compounds with GIPRCNT values below 10 were considered active. Activity score was based on GIPRCNT using the following formula: […]
Score is 0 for GIPRCNT values of 100 or above, 50 for GIPRCNT values of 0, and 100 for GIPRCNT values of -100.
For the compound `O=C1CC(c2ccc3c(c2)OCO3)Nc2ccccc21` (stereo not given), the growth was 27.5%. With `C=C(C)C1CCC2(C(=O)O)CCC3(C)C(CCC4C5(C)CCC(OC(=O)NCc6ccccc6)C(C)(C)C5CCC43C)C12` (stereo not given) the figure was 33.9%; with `CC1=CC[C@@H]2C(C)(C)C(=O)CC[C@@]2(C)[C@@H]1COc1ccc2ccc(=O)oc2c1`, 6.17% (active); with `CC1Cc2c(ncnc2-n2cnc3ccccc32)N(C)c2ccccc21` (stereo not given), 33.3%. To `C=C(C)[C@@H]1CC[C@]2(C(N)=O)CC[C@]3(C)[C@H](CC[C@@H]4[C@@]5(C)C/C(=C/c6cccnc6)C(=O)C(C)(C)[C@@H]5CC[C@]43C)[C@@H]12` belongs 1.22% [100 µM] (active); to `CC(C)=CCC[C@](C)(O)[C@H]1CC[C@]2(C)[C@@H]1CC[C@@H]1[C@@]3(C)CC/C(=N/O)C(C)(C)[C@@H]3CC[C@]12C`, 7.5% [100 µM] (active). With `Cc1cccc(C[C@H](NC(=O)Nc2ccc(C)cc2F)C(=O)N[C@@H]2C(=O)N3C[C@H](O)C[C@H]3C(=O)N3CCN(C)C[C@H]3C(=O)N[C@@H](C)C(=O)N3C[C@H](C)C[C@H]3C(=O)O[C@H]2C)c1` the figure was 25.9%. `COc1ccc(C2=C(c3cn(C)c4ccccc34)C(=O)OC2)cc1OC`: the growth is 23.8%. To `CC(=O)OC[C@]12CC[C@@H]([C@@H](C)C(N)=O)[C@@H]1[C@H]1CC[C@@H]3[C@@]4(C)CC[C@H](OC(C)=O)C(C)(C)[C@@H]4CC[C@@]3(C)[C@]1(C)CC2` belongs -8.82% [100 µM] (active); to `CCc1ccc(NC(=O)N[C@@H](Cc2cc(F)cc(F)c2)C(=O)N[C@@H]2C(=O)N3C[C@H](O)C[C@H]3C(=O)N3CCOC[C@H]3C(=O)N[C@@H](C)C(=O)N3C[C@H](C)C[C@H]3C(=O)O[C@H]2C)cc1`, 18.2%.

As to `CC[C@]12C=CCN3CC[C@@]4(c5ccc(OC)cc5N(C)[C@H]4[C@@](O)(C(=O)OC)[C@@H]1OC(=O)CCC(=O)N[C@H](Cc1c[nH]c4ccccc14)C(=O)OC)[C@@H]32`, the growth is -29.3% [100 µM] (active). For `CC(C)[N+](C)(C)CC(O)COc1cccc2ccccc12` (stereo not given), the growth was 102%. To `O=C1NC(=O)c2cc([N+](=O)[O-])cc3cccc1c23` belongs 96.1%; to `C=C(C)[C@@H]1CC[C@]2(COC(=O)c3ccccc3C(=O)O)CC[C@]3(C)[C@H](CC[C@@H]4[C@@]5(C)CC[C@H](OC(=O)c6ccccc6C(=O)O)C(C)(C)[C@@H]5CC[C@]43C)[C@@H]12`, 39.6% [100 µM]. To `O=C(N/N=C\c1cc(Cl)ccc1O)N/N=C/c1cc(Cl)ccc1O` belongs 49.6%. To `CCN(CC)CCS(=O)(=O)CCNc1ccnc2cc(Cl)ccc12` belongs 43.4%; to `C[N+](C)(C)c1ncnc2[n-]cnc12`, 84%; to `CCOc1cccc2c(NC(C)CCCN(CC)CC)c(C)cnc12` (stereo not given), 115%. In the case of `O=S(=O)(NCCCNc1nccc(-c2c(-c3cccc(F)c3)nc3occn23)n1)c1cccc2ccccc12`, the growth was 4.4% (active). With `O=C(OCc1ccc2c(Cl)cc(Cl)c(O)c2n1)N1CCN(C(=O)c2cc3cc(F)ccc3[nH]2)CC1` the figure was 62.2%; with `Cn1cc(-c2noc(-c3cn(C)c4ncc(Br)cc34)n2)c2cc(Cl)ccc21`, 31.6%; with `O=c1[nH]cnc2c1ccn2C1OC(CO)C(O)C1O` (stereo not given), 54.1%. Regarding `COc1ccc2c3ccnc(C(F)(F)F)c3n(CCCCN)c2c1`, the growth is 52.1%. To `c1cc2ccc1CNCCN1CCNCc3ccc(cc3)Oc3ccc(cc3)CNCCN(CCNCc3ccc(cc3)O2)CCNCc2ccc(cc2)Oc2ccc(cc2)CNCC1` belongs -64.5% (active); to `CC(C)=CC/C=C(/C)[C@H]1CC[C@]2(C)[C@@H]1CC[C@@H]1[C@@]3(C)CC/C(=N/O)C(C)(C)[C@@H]3CC[C@]12C`, 27.2% [100 µM].

For `C=C1C(=O)O[C@H]2[C@H]1CC/C(COC(=O)NCc1ccc(Cn3c(=O)sn(-c4ccc(Cl)cc4)c3=O)cc1)=C\CC[C@@]1(C)O[C@@H]21`, the growth was 47.5%. On to `Cc1ccc2c(c1)C(C)Cc1c(Cl)ncnc1N2C` (stereo not given), for which the growth is 51.8%. To `Nc1nc(Nc2ccccc2)c2ncn(Cc3ccc4c(c3)OCO4)c2n1` belongs 33.8%; to `Cc1cccc(C[C@H](NC(=O)Nc2ccc(Cl)cc2F)C(=O)N[C@@H]2C(=O)N3C[C@H](O)C[C@H]3C(=O)N3CCN(C)C[C@H]3C(=O)N[C@@H](C)C(=O)N3C[C@H](C)C[C@H]3C(=O)O[C@H]2C)c1`, 21.5%; to `C#C[C@]1(O)CC[C@H]2[C@@H]3CC=C4c5nc(Nc6ccccc6[N+](=O)[O-])sc5CC[C@]4(C)[C@H]3CC[C@@]21C`, 41.3%. With `Oc1c(CNCCNCc2cc(Cl)cc(Cc3ccccc3)c2O)cc(Cl)cc1Cc1ccccc1` the figure was 26.1%; with `Cn1cc(-c2nnc(-c3cn(C)c4ncc(Br)cc34)o2)c2ccccc21`, 62%. To `CC(C)C1=NOC(=O)C1=Cc1cn(-c2ccccc2)nc1-c1ccccc1` belongs 76.2%; to `C=C(C)[C@@H]1CC[C@]2(C(=O)NCCCN)CC[C@]3(C)[C@H](CC[C@@H]4[C@@]5(C)CC[C@H](O)C(C)(C)[C@@H]5CC[C@]43C)[C@@H]12`, -12.8% [100 µM] (active). As for `COc1ccc(OC)c(NC=O)c1`, the growth is 101%. To `COc1ccc(NCc2cn(-c3ccc(C(=O)O)cc3)nc2-c2ccc(C(=O)O)cc2)cc1C(F)(F)F` belongs 92.7%. To `N#C/C(=C(/O)CCCO)c1nc2ccccc2c(=O)[nH]1` belongs 101%. With `O=S(=O)(NCCNc1nccc(-c2c(-c3cccc(F)c3)nc3occn23)n1)c1ccc(C(F)(F)F)cc1` the figure was 61.9%; with `CCOC(=O)C(=Cc1ccccc1[N+](=O)[O-])C(=O)OCC`, 25.5%; with `CCCCC(CCCCCC(CCCC)C1NC(C)Cc2cc(OC)c(OC)cc21)C1NC(C)Cc2cc(OC)c(OC)cc21` (stereo not given), -76.8% (active).

Source of the values: PubChem BioAssay (NCI).
